PubChem BioAssay AID1619 (SRMLSC, 2009)
Screen size: about 220,000 compounds; about 830 (0.38%) were called active.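 How the source made its calls: active means compound inhibiting the enzyme by more than half at any dose during confirmatory dose-response retesting; inconclusive means strong single-dose inhibitors picked by rank but not retested; inactive means the rest.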 These entries were drawn from the full list. Measured potencies and affinities stand elsewhere.

Biological target: Leucine aminopeptidase (Plasmodium falciparum (isolate 3D7)) (UniProt Q8IL11)
Assay: P. falciparum M17LAP inhibitors, primary screen, biochemical, fluorogenic H-Leu-NHMec substrate, 1536-well (AID 1619);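 further: plate controls were full reaction with DMSO carrier for no effect and no enzyme background for full effect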
Conditions: recombinant M17LAP, H-Leu-NHMec fluorogenic kinetic assay; at 30 µM; active compounds read high

Sequence of Leucine aminopeptidase (Plasmodium falciparum (isolate 3D7)) (Q8IL11 whole entry, looked up): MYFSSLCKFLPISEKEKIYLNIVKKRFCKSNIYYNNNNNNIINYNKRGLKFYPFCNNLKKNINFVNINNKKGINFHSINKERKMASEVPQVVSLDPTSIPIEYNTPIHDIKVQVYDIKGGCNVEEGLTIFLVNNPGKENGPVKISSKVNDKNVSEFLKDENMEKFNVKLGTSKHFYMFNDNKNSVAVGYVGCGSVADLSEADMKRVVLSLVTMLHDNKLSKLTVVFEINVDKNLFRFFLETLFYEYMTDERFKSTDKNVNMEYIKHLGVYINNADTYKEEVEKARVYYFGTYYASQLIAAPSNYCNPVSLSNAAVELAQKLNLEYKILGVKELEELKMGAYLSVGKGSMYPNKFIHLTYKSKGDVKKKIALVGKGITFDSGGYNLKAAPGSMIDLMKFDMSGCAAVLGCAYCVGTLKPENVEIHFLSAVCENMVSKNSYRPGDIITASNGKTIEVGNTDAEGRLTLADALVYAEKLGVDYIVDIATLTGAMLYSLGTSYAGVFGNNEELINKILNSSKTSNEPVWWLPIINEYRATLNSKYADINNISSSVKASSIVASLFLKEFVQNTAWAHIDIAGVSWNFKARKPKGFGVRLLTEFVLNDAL

inhibition, inactive:
O=C(NNC(=S)Nc1ccc(Br)cc1Cl)c1ccncc1 21.5%
CCOC(=O)c1ccc(NC(=O)C2CCCN(S(=O)(=O)c3cnc[nH]3)C2)cc1 (stereo unspecified) -0.78%
COc1ccc(CN2CCN(C(C)C)C(CCO)C2)cc1Cn1cncn1 (stereo unspecified) 1.4%
COc1ccc(N2CCN(CCCNC(=O)C3CCC(CNc4nc(=S)[nH]c5ccccc45)CC3)CC2)cc1 (stereo unspecified) 10.8%
COc1ccccc1N(CC(=O)NCCC1=CCCCC1)S(=O)(=O)c1ccccc1 -1.31%
CC1CN(C2CCN(C(=O)c3ccccc3)CC2)CC(C)O1 (stereo unspecified) 6.07%
O=C(c1ccccc1F)N(Cc1ccc2c(c1)OCO2)Cc1cc2cc3c(cc2n2nnnc12)OCO3 3.97%
CCOC(=O)c1sc(=S)n(-c2ccccc2)c1N 6.93%
CCOc1ccc(-n2c(=S)sc3c(=O)[nH]c(SCC(=O)C(C)(C)C)nc32)cc1 37%
CCOC(=O)CSc1nc2c(sc(=S)n2Cc2ccco2)c(=O)n1-c1ccccc1 6.2%
CCCN(CCC)C(=O)CSc1nc2c(sc(=S)n2-c2ccc(OCC)cc2)c(=O)[nH]1 30.1%
CCN(CC)C(=O)CSc1nc2c(sc(=S)n2-c2ccccc2)c(=O)[nH]1 12%
CCOC(=O)CSc1nc2c(sc(=S)n2-c2ccc(OCC)cc2)c(=O)[nH]1 14.5%
CCN(CC)C(=O)CSc1nc2c(sc(=S)n2Cc2ccco2)c(=O)n1-c1ccccc1 8.29%
O=S(=O)(c1cc(Cl)cc(Cl)c1)N1CCCC1c1nc2ccccc2s1 (stereo unspecified) -5.02%
O=C(COc1ncnc2sccc12)Nc1ccc2c(c1)OCCO2 34.8%
COc1ccccc1CNC(=O)COc1ccccc1OC 3.35%
Cc1cccc(NC(=O)Nc2ccc3c(c2)N(C)C(=O)CS3)n1 3.25%
O=c1c2c(-c3ccc(Cl)cc3)csc2ncn1/N=C/c1cccc([N+](=O)[O-])c1O -4.46%
Cc1ccc(N2NC(C)(c3cccs3)NC2=S)cc1 (stereo unspecified) -1.38%
COc1cc(NC(=O)c2nccnc2N)cc(C(=O)Nc2cccc(C(F)(F)F)c2)c1 -5.13%
O=C(O)c1ccc(Cn2cc(C(F)(F)F)ccc2=O)cc1 -4.03%
O=C(CC1Sc2ccccc2NC1=O)Nc1cccc(-c2nnc3n2CCCCC3)c1 (stereo unspecified) 3%
O=C(CC1Sc2ccccc2NC1=O)Nc1cccnc1 (stereo unspecified) 5.83%
O=C(O)c1ccc(NC(=O)C2(c3ccccc3)CCCC2)cc1 3.99%
COc1ccc2nc(Nc3sc4c(c3C(N)=O)CCCC4)sc2c1 8.22%
Fc1cccc2sc(Nc3nc4c(F)cccc4s3)nc12 16.7%
COC(=O)Nc1sc2c(c1C(N)=O)CCC(C)C2 (stereo unspecified) 26.4%
CC1CCc2c(sc(NC(=O)C3c4ccccc4Oc4ccccc43)c2C(N)=O)C1 (stereo unspecified) 8.46%
CC(=O)c1ccc(Nc2ccc(-c3ccccc3F)nn2)cc1 28.4%
COC(=O)c1ccccc1NC(=O)C(C)c1ccc([N+](=O)[O-])cc1 (stereo unspecified) -0.59%
N#C/C(C(=O)NCc1ccccc1)=C1/N=C(NC(=O)c2cccs2)c2ccccc21 5.68%
CCOC(=O)C1=C(C)N=C2SCCC(=O)N2[C@@H]1c1cccs1 3.63%
NC(=O)CC(NC(=O)Cc1cccc2ccccc12)c1ccc(NC2CCC2)c([N+](=O)[O-])c1 (stereo unspecified) 15%
COC(=O)c1cn(C(=O)c2cccc(C)c2)c2ccccc12 1.71%
Cc1cccc(C(=O)NC(=S)Nc2ccccc2C(=O)O)c1 3.36%
Cc1cccc(C(=O)NC(=S)NNC(=O)c2ccc(Cl)cc2)c1 86.2%
O=C(Cc1ccccc1)NNC(=S)NC(=O)c1cccnc1 13.8%
Cc1cccc(NC(=S)NNC(=O)Cc2ccccc2)c1 15.6%
Cc1cccc(C(=O)NC(=S)NNC(=O)COc2ccc(Cl)cc2)c1 8.45%
Cc1ccc(C(=O)NC(=S)NNC(=O)COc2ccccc2C)cc1 -0.9%
O=C(NNC(=S)NC(=O)c1cccnc1)c1ccc(Cl)cc1 71.2%
O=C(NC(=S)NNC(=O)c1ccccc1F)c1cccnc1 5.36%
O=C(O)c1ccc2c(c1)SC1=NS(=O)(=O)CCN12 -2.18%
CCN1CCN(C(=O)CSc2cc(=O)n(CC)c3ccccc23)CC1 4.46%
CCC(C)NC(=O)CS(=O)Cc1nc(-c2ccccc2C)oc1C (stereo unspecified) 2.41%
Cn1c(N)c(C(=O)c2ccc(F)cc2F)c(=O)n(C)c1=O 5.53%
COC(=O)[C@H](Cc1ccccc1)NC(=O)O[C@H]1C(=O)c2ccc(OC)cc2O[C@@H]1c1ccc2c(c1)OCO2 -10.7%
CC(=O)Nc1ccc(NC(=O)C2CCCCC2C(=O)O)cc1 (stereo unspecified) 8.65%
O=C(O)[C@H]1CCCC[C@H]1C(=O)Nc1ccc(Nc2ccccc2)cc1 54.9%
CN(C(=O)c1ccc(NC(=O)C2CC=CCC2C(=O)O)cc1)c1ccccc1 (stereo unspecified) 45.1%
O=C(O)C1CCCCC1C(=O)Nc1ccc(-c2ccccc2)cc1 (stereo unspecified) 6.02%
CCCOC(=O)c1ccc(NC(=O)C2C3CCC(C3)C2C(=O)O)cc1 (stereo unspecified) 43.4%
COC(=O)c1ccc(NC(=O)C2C3CCC(C3)C2C(=O)O)cc1 (stereo unspecified) 39%
O=C(O)Cc1ccc(NC(=O)C2CC=CCC2C(=O)O)cc1 (stereo unspecified) 11.1%
CC(=O)Nc1ccc(NC(=O)[C@@H]2CCCC[C@@H]2C(=O)O)cc1 -3.15%
O=C(O)CCSCCCN1C(=O)c2cccc3cccc(c23)C1=O 8.08%
CCCc1cc(=O)[nH]c(SCC(=O)Nc2cc(C)on2)n1 3.41%
Cc1ccc(C2CC(C(F)(F)F)n3nc(C(=O)Nc4c(C)n(C)n(-c5ccccc5)c4=O)cc3N2)cc1 (stereo unspecified) 2.06%
COc1ccc(NC(=O)c2ccc(-n3c(C)ccc3C)cc2)c(OC)c1 4.59%
Cc1nc(C)c(-c2csc(Nc3ccc(F)cc3)n2)s1 -0.33%
Cc1ccc(Oc2ncc(-c3ccc(Cl)cc3)cn2)cc1 -3.58%
CCOC(=O)N1CCN(c2cc(N)c([N+](=O)[O-])cc2F)CC1 -0.96%
Cc1ccc(C(=O)Nc2ccn(Cc3ccc(F)cc3)n2)o1 2%
COc1ccc(C(=O)Nc2cccc(C(=O)NCc3ccccc3)c2)cc1 3.07%
Oc1ccc(C(c2nnnn2CCc2ccccc2)N2CCN(c3nc4ccccc4s3)CC2)cc1 (stereo unspecified) 3.87%
CCOC(=O)NCc1ccc(Cl)c(Cl)c1 -9.33%
CC(C)(C)OC(=O)CN1C(=O)C(Sc2n[nH]c(-c3ccccc3)n2)CCc2ccccc21 (stereo unspecified) 3.43%
CCSc1nc(N)nc(-c2cccs2)c1C#N 5.48%
CN(Cc1ccccc1)Cc1nc2c([nH]1)c(=O)[nH]c(=O)n2C -7.23%
CC(NC(=O)c1cccnc1)C(c1cccs1)N1CCN(C)CC1 (stereo unspecified) 0.81%
O=C(O)Cc1ccc(NC(=O)C2CCCCC2C(=O)O)cc1 (stereo unspecified) 19%
CN(C1CCCCC1)S(=O)(=O)c1ccc(NC(=O)C2CCCCC2C(=O)O)cc1 (stereo unspecified) 44%
CCOC(=O)N1CCN(C(=O)c2ccc(CS(=O)(=O)c3c(Cl)cccc3Cl)o2)CC1 3.87%
CCCCOc1ccc(C(=O)OCC(=O)Nc2cc(C)on2)cc1 2.23%
CCOC(=O)c1c(CSCc2ccccc2)oc2ccc(O)c(CN(C)C)c12 -2.1%
Cc1ccc2c(=O)[nH]c(Cc3ccccc3C(=O)O)nc2c1 2.27%
Cc1ccc(N/N=C2/CCCNC2=O)cc1 40.4%
Cc1ccc(NN=C2c3ccccc3-c3ccccc32)cc1 5.01%
Cc1ccc(N(CC(O)CN2C(=O)NC(C)(C)C2=O)S(=O)(=O)c2ccc(C)cc2)cc1 (stereo unspecified) -16.4%
Cc1ccc(/C=N/Nc2ccc(Cl)c(C(=O)O)c2)s1 49.5%
O=C(O)c1ccc(N/N=C/c2ccc(-c3ccccc3)cc2)cc1 2.22%
O=C(O)c1ccc(N/N=C/c2ccc(F)c(F)c2)cc1 50.5%
O=C(O)c1ccc(/C=N/Nc2cccc(C(F)(F)F)c2)cc1 16.4%
CC(C)(C)c1ccc(/C=N/Nc2cccc(C(=O)O)c2)cc1 12.1%
Fc1ccc(N/N=C/c2ccncc2)c(F)c1 -6.64%
O=C(O)c1ccc(/C=N/NC(=O)c2ccc(F)cc2)cc1 7.3%
Cc1ccc(/C=N/Nc2cccc(C(=O)O)c2)s1 53.6%
C=CCNC(=O)CN1CCC(NC(=O)c2ccco2)CC1 4.27%
Cc1ccc(/C=N/NC(=O)Cn2cncn2)cc1 2.86%
CC(=O)N1CCN(c2ccc(NC(=O)c3ccc4c(c3)OCO4)cc2)CC1 -9.38%
COc1ccc(C2Nc3ccccc3C(=O)N2c2ccccc2)cc1CN1CCOCC1 (stereo unspecified) -163%
CC(/C=C/c1ccc2c(c1)OCO2)=N/NC(=O)c1cccnc1 17.2%
Cc1ccc(NNC(=O)c2ccc(Cl)cc2)nn1 17.4%
COc1cc(/C=N/Nc2ccc(C(=O)O)cc2)ccc1O 22.3%
COc1ccc(/C=N/Nc2ccc(C(=O)O)cc2)cc1OC 25.7%
